From PubChem BioAssay
Sampled rows, rich in hits. Any-hit rate of the full collection: about 7.8%.
NOMO-1 viab – STK33 inhibitor candidate reducing NOMO-1 cell viability. NOMO-1 AML viability, CellTiter-Glo luminescence, 72 h. inhibition, % (no concentration beside the values). actives 7.5% (n = 37,000). AID 2330; in the data active means inhibition above about 80%; inconclusive means no clear call, values can overlap the other calls
MITF inhib – blocks MITF activity. AID 2240. TRPM1 promoter luciferase, luminescence, 24 h. actives 0.28% (n = 37,000). inhibition, % (concentration not given with the values); in the data active means inhibition above about 85%; inconclusive means no clear call, values can overlap the other calls; inactive means below about 68%;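 further: human melanocyte line stably carrying TRPM1 promoter luciferase reporter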
Shh pathway inh – Sonic Hedgehog pathway inhibition | actives 2.1% (n = 22,000) | AID 2313 | inhibition, % (concentration not given with the values) | Shh-LIGHT2 Gli-luciferase reporter, 30 h;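 active means mean inhibition across valid replicates above about 65%, limit read from the data; inconclusive means mean under the limit, yet half or more replicates past it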;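 further: pathway switched on by Shh-conditioned medium diluted 1 in 25 in low serum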
Of the large screens only hits and unclear results are named; the others gave an inactive call.

C[C@H](CO)N1C[C@H](C)[C@H](CN(C)Cc2ccc3c(c2)OCO3)Oc2ccc(NC(=O)Cc3cn(C)c4ccccc34)cc2C1=O	NOMO-1 viab 92
C[C@@H]1C[C@@H](O)C2[C@@](C)(CO)CCC[C@]2(C)[C@@]1(O)CCc1ccoc1 (some centres not stated)	none
Cc1noc(C)c1NC(=O)N(C)C[C@@H]1Oc2ccc(NC(=O)c3ccncc3)cc2C(=O)N([C@@H](C)CO)C[C@H]1C	none
C[C@H]1CN([C@@H](C)CO)C(=O)Cc2cc(NC(=O)CCN3CCOCC3)ccc2O[C@H]1CN(C)Cc1ccc(C(=O)Nc2ccccc2N)cc1	NOMO-1 viab 132 (no result: Shh pathway inh)
NC(=O)CSc1nnc(-c2cccs2)n1-c1ccccc1	none (no result: Shh pathway inh)
COc1ccc(NC(=O)Nc2ccc3c(c2)C(=O)N([C@@H](C)CO)C[C@@H](C)[C@@H](CN(C)Cc2ccc4c(c2)OCO4)O3)cc1	none (no result: Shh pathway inh)
O=C(CC1(O)C(=O)N(Cc2ccccc2)c2ccc(Br)cc21)c1ccccc1[N+](=O)[O-] (configuration not stated)	NOMO-1 viab 99.5 (no result: Shh pathway inh)
C[C@@H]1CN([C@@H](C)CO)C(=O)c2cccc(NC(=O)c3ccncc3)c2O[C@@H]1CN(C)C(=O)Nc1cccc2ccccc12	none
O=C(Nc1sc2c(c1C(=O)NCc1cccnc1)CCCC2)c1ccco1	none (no result: Shh pathway inh)
CC(C)NC(=O)N(C)C[C@H]1Oc2c(NC(=O)c3cnccn3)cccc2C(=O)N([C@@H](C)CO)C[C@H]1C	none
C[C@@H]1CN([C@@H](C)CO)C(=O)Cc2cc(NC(=O)Cc3ccccc3)ccc2O[C@@H]1CN(C)Cc1ccc(Cl)c(Cl)c1	NOMO-1 viab 108 (no result: Shh pathway inh)
O=C(NCCO)c1cc2ccccc2oc1=O	none (no result: Shh pathway inh)
CC1CCC/C=C/C(=O)c2c(O)cc(O)cc2CC(=O)O1 (configuration not stated)	NOMO-1 viab 108
C=C1C(=O)O[C@H]2[C@H]1[C@@H](OC(=O)/C(C)=C\C)C[C@]1(C)O[C@@H]1[C@H]1O[C@H]1C(=C)[C@H]2O	NOMO-1 viab 121
C[C@H]1CN([C@@H](C)CO)C(=O)c2cccc(N(C)C)c2O[C@H]1CN(C)Cc1ccc(C(=O)O)cc1	none
C[C@@H]1CN([C@@H](C)CO)C(=O)c2cc(NC(=O)c3ccncc3)ccc2O[C@H]1CN(C)Cc1ccc(-c2ccccc2)cc1	none (no result: Shh pathway inh)
C[C@@H]1CN([C@H](C)CO)C(=O)c2cc(NC(=O)Nc3ccc(C(F)(F)F)cc3)ccc2O[C@H]1CN(C)Cc1ccc(Cl)c(Cl)c1	NOMO-1 viab 122.5 (no result: Shh pathway inh)
COc1cc(-c2nnn(CC(=O)Nc3c(C)cccc3C)n2)cc(OC)c1OC	none (no result: Shh pathway inh)
C#CCN1C(=O)C(O)(CC(=O)c2ccc(C)o2)c2ccccc21 (configuration not stated)	NOMO-1 viab 120.3 (no result: Shh pathway inh)
COc1cccc(NC(=O)CSc2nnc(C)n2-c2ccc(F)cc2)c1	none (no result: Shh pathway inh)
C[C@H](CO)N1C[C@H](C)[C@@H](CN(C)C(=O)Nc2cccc3ccccc23)Oc2c(NC(=O)Nc3ccc(F)cc3)cccc2C1=O	Shh pathway inh 79.8
C[C@@H]1CN([C@H](C)CO)C(=O)Cc2cc(NC(=O)C3CC3)ccc2O[C@@H]1CN(C)Cc1ccc(C(=O)Nc2ccccc2N)cc1	none (no result: Shh pathway inh)
C[C@H]1CN([C@@H](C)CO)C(=O)c2cc(N(C)C)ccc2O[C@H]1CN(C)Cc1ccc(C(=O)Nc2ccccc2N)cc1	NOMO-1 viab 109.9 (no result: Shh pathway inh)
Cc1cc(C(=O)Nc2cccc3c2O[C@H](CN(C)Cc2ccc(-c4ccccc4)cc2)[C@@H](C)CN([C@H](C)CO)C3=O)n(C)n1	NOMO-1 viab 88.5
CCc1ccc2nc(-c3cccc(OC)c3)cc(C(=O)NCc3ccco3)c2c1	none (no result: Shh pathway inh)
C[C@@H]1CN([C@H](C)CO)C(=O)c2cccc(NC(=O)Nc3ccc(F)cc3)c2O[C@H]1CN(C)S(=O)(=O)c1cccs1	none
C[C@@H]1CN([C@@H](C)CO)C(=O)c2cc(NC(=O)Nc3ccc(C(F)(F)F)cc3)ccc2O[C@H]1CN(C)C(=O)Nc1ccc(F)cc1	none
O=C1NCC2(CCN(CCc3ccccc3)CC2)O1	none
OC(CN1CCN(c2cccc(Cl)c2)CC1)C(c1ccccc1)c1ccccc1 (configuration not stated)	Shh pathway inh 95
CNC(=O)CCC(=O)Nc1ccc(C(=O)OC)cc1	none (no result: Shh pathway inh)
O=C(NCCCN1CCOCC1)C(=O)NC1CC1	none (no result: Shh pathway inh)
COC(=O)c1ccc(NC(=O)CSC(=S)N2CCOCC2)cc1	Shh pathway inh 68
O=C(CSc1n[nH]c(-c2ccncc2)n1)Nc1cccc2ccccc12	none (no result: Shh pathway inh)
C=C1C(=O)O[C@@H]2/C=C(/C)CC/C=C(/C=O)C[C@@H](OC(=O)CC(C)C)C12 (some centres not stated)	none (no result: NOMO-1 viab, MITF inhib)
COc1ccc(CN(C)C[C@@H]2Oc3ccc(NS(=O)(=O)c4cccs4)cc3C(=O)N([C@H](C)CO)C[C@@H]2C)cc1	none
Cc1cc(C(=O)Nc2cccc3c2O[C@@H](CN(C)Cc2ccc(-c4ccccc4)cc2)[C@H](C)CN([C@@H](C)CO)C3=O)n(C)n1	none
COc1ccc(S(=O)(=O)N(C)C[C@H]2Oc3ccc(NC(=O)C4CC4)cc3C(=O)N([C@@H](C)CO)C[C@@H]2C)cc1	none (no result: Shh pathway inh)
O=C(NC(CO)Cc1ccccc1)c1ccccc1 (configuration not stated)	none
CC(=O)c1cccc(NC(=O)CCCn2cc([N+](=O)[O-])cn2)c1	none (no result: Shh pathway inh)
C[C@H](CO)N1C[C@H](C)[C@H](CN(C)Cc2ccc(Oc3ccccc3)cc2)Oc2ccc(NC(=O)c3ccncc3)cc2C1=O	none
COC(=O)CSc1nnc(-c2sc3ccccc3c2Cl)n1-c1ccccc1	none (no result: Shh pathway inh)
O=C(CSc1nnc2n(-c3ccccc3)c3ccccc3n12)Nc1ccc(Cl)cc1	none (no result: Shh pathway inh)
C[C@H](CO)N1C[C@H](C)[C@H](CN(C)C(=O)Nc2ccccc2)Oc2ccc(NC(=O)Nc3ccccc3)cc2C1=O	none
C[C@@H]1CN([C@@H](C)CO)C(=O)c2cc(NC(=O)c3ccncc3)ccc2O[C@@H]1CN(C)Cc1ccc(Oc2ccccc2)cc1	Shh pathway inh 84
O=C(COc1ccc([N+](=O)[O-])cc1)Nc1cc(Cl)ccc1O	none (no result: Shh pathway inh)
C[C@@H]1CN([C@H](C)CO)C(=O)Cc2cc(N(C)C)ccc2O[C@@H]1CN(C)Cc1ccc(C(=O)Nc2ccccc2N)cc1	NOMO-1 viab 139.7 (no result: Shh pathway inh)
C[C@H](CO)N1C[C@H](C)[C@@H](CN(C)Cc2ccncc2)Oc2c(NC(=O)c3nc4ccccc4s3)cccc2C1=O	none
CCOC(=O)c1c(NC(=O)c2nn(CC)cc2Br)c(C#N)nn1-c1ccccc1	none (no result: Shh pathway inh)
C=C1C(=O)OC2CC1C(OC(C)=O)C/C(C)=C\CC/C(C)=C\CC[C@]2(C)O (some centres not stated)	NOMO-1 viab 111.2, MITF inhib inconclusive, Shh pathway inh 87.5
C[C@H](CO)N1C[C@H](C)[C@H](CN(C)S(=O)(=O)c2ccccc2)Oc2ccc(NS(=O)(=O)c3cccs3)cc2CC1=O	none
